The whole screen tested about 360,000 compounds, of which about 2,100 (0.58%) were called active.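 The calls were made as follows: active = inhibition above a per-plate cutoff, the mean of that plate's test compounds plus 3 SD (cut at about 27% in these data); inactive = the rest.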 This excerpt belongs to a sample that is enriched for actives.
The compounds below were run against Muscarinic acetylcholine receptor M5 (Homo sapiens) (UniProt P08912) (assay: human M5 muscarinic receptor antagonists, primary screen, CHO cells, Fluo-8 calcium fluorescence (AID 624040;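 also: 0% = acetylcholine EC80 with DMSO and 100% = DMSO without agonist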)). Settings: CHO-hM5 cells, ACh EC80, at 3 µM, hits give high values.
Muscarinic acetylcholine receptor M5 (Homo sapiens), sequence (P08912 whole entry, looked up): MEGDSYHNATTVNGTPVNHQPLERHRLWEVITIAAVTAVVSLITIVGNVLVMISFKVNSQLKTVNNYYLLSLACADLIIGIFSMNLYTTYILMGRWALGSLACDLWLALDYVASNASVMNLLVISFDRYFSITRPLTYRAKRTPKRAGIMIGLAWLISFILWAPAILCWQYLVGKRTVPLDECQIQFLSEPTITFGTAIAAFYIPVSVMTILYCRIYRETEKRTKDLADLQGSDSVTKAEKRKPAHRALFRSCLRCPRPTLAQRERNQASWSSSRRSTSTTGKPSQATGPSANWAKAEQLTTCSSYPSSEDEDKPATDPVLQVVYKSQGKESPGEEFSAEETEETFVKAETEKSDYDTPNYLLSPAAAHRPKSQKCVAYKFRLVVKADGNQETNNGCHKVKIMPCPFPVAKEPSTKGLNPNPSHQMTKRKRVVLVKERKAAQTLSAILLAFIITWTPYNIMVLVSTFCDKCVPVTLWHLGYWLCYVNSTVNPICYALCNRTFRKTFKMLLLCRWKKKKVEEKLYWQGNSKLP

inhibition, active:
CCCCC(=O)NNC(=S)NC(=O)C(c1ccccc1)c1ccccc1 28.1%
O=C(c1ccc(N2CCCC2=O)cc1)N1CCN(c2ccc(C(F)(F)F)cc2[N+](=O)[O-])CC1 29.3%
COc1ccc(C(c2nnnn2C2CCCC2)N2CCN(C/C=C/c3ccccc3)CC2)cc1 (configuration not stated) 42%
Cc1ccc(NC(=O)CN(C)CC(=O)Nc2cccc(F)c2)cc1[N+](=O)[O-] 35.5%
CN1CCN(C(=O)N2c3ccccc3CCc3ccccc32)CC1 98.8%
COc1ccc(CCNC2=C(Cl)C(=O)N(Cc3ccccc3)C2=O)cc1OC 31.8%
S=C(NCCCc1ccccc1)Nc1ccc(Br)cc1 27.8%
O=C(c1cc(C(=O)N2CCN(c3ccc(F)cc3)CC2)cc([N+](=O)[O-])c1)N1CCN(c2ccc(F)cc2)CC1 29.5%
CCCCCCCCCCOC(=O)Cn1c(COc2cccc(OC)c2)[n+](C)c2ccccc21 31%
Cc1onc(-c2ccccc2)c1-c1nnc(COC(=O)c2ccc(N(C)C)cc2)o1 66.8%
COc1ccc(CNc2ncnc3ccccc23)cc1 33.8%
C=CCC1(CC=C)CCCN1C(=O)c1cc(COc2ccc(-n3cncn3)cc2)on1 41.9%
COc1cccc(CNc2nc(NCc3cccs3)nc3ccsc23)c1 44.2%
c1ccc2c(c1)CSc1sccc1C2=C1CCNCC1 99%
CCCCCc1c(Cc2ccccc2)ncn1CCc1ccccc1OC 30.2%
CC(=O)c1c(C)[nH]c(C(=O)COC(=O)c2cccc(S(=O)(=O)N(C)c3ccccc3)c2)c1C 74.2%
CCC(C(=O)OCC(=O)Nc1ccc(C(=O)Nc2ccc(OC)cc2)cc1)c1ccccc1 (configuration not stated) 36.3%
Cc1cc2cc(CNC(=O)c3cccs3)ccc2[nH]1 97.7%
COc1cc(OC)c2ccc(=O)oc2c1C(CCN1CCN(c2ccccc2)CC1)c1ccc2c(c1)OCO2 (configuration not stated) 31.3%
CN(C(=O)CN1CCN(c2cc(-c3ccc(OCc4ccccc4)cc3)ncn2)CC1)c1ccccc1 27.1%
CCCC(C(=O)OCCN(CC)CC)(c1ccccc1)c1ccccc1 48.8%
O=C(Cc1ccc(Cl)cc1)NC(=S)Nc1ccccc1O 64.5%

inhibition, inactive:
COc1ccc(-c2[nH]ncc2CN(C)Cc2cccnc2)c(F)c1 -5.23%
CSc1ncc(C(=O)Nc2ccc(C)cc2C)c(C)n1 0.26%
O=C(COc1ccc(F)cc1Br)NCC1COc2ccccc2O1 (configuration not stated) -3.52%
COc1ccc(S(=O)(=O)NCCOc2ccccc2)cc1F -2.02%
CCC(C)(C)NC(=O)CN(C(=O)CCC(=O)Nc1cc(C)ccn1)c1ccc2c(c1)OCCO2 -0.46%
CCOc1ccc(CCN2C(=S)N([C@@H](CC(C)C)CN3CCC[C@@H]3CN3C(=S)NC[C@@H]3Cc3ccc(O)cc3)C[C@@H]2Cc2ccc(O)cc2)cc1 0.29%
O=C(CCc1nnc2ccc(NCc3ccccc3Cl)nn12)NCC1CCN(C2CCCC2)C1 (configuration not stated) 1.64%
C=CC1=C(C(=O)O)N2C(=O)[C@@H](NC(=O)/C(=N/OCC(=O)O)c3csc(N)n3)[C@H]2SC1 -2.27%
Fc1cccc2ncnc(OCc3ccccc3)c12 4.79%
C[C@H](NS(=O)(=O)c1ccc(Cl)cc1)C(=O)OCC(=O)N1CCOCC1 14.1%
Cc1cccc(N(Cc2ccccc2)C(=O)c2cc(S(=O)(=O)N3CCOCC3)ccc2F)c1 1.23%
CC(=O)NC(c1cccs1)c1cc(Br)c2cccnc2c1O (configuration not stated) -3.57%
COc1ccc(CCNC(=O)CCC(=O)NC2CCCCC2)cc1OC 15.9%
O=C(Nc1ccc(S(=O)(=O)NCC2CCCO2)cc1)c1ccc(F)cc1 (configuration not stated) 1.2%
CC(=O)Oc1ccc(C(=O)Nc2nccs2)cc1 -0.3%
NC1=NC[C@@H](Cc2ccc(O)cc2)N1CC1CCCCC1 9.28%
C=CCCN(Cc1ccccc1)S(=O)(=O)c1ccccc1Br 13.3%
CCOC12CC(C)(C)CC(C)(CC3=C1C(=O)CC(C)(C)C3)C2 (configuration not stated) -1.41%
O=C1NC[C@H](Cc2ccc(O)cc2)N(C[C@@H]2CCCN2C[C@H](Cc2ccccc2)N2C[C@H](Cc3ccccc3)N(CC3CCCCC3)C(=O)C2=O)C1=O -4.87%
COC(=O)c1ccccc1NC(=O)CN(Cc1ccccc1)S(C)(=O)=O -12.2%
CCCn1nc(C(=O)N2CCCc3ccccc32)c2ccccc2c1=O 12.6%
COc1ccc(NC(=O)CN2C(=O)CSc3ccc(S(=O)(=O)N4CCC(C)CC4)cc32)cc1 -4.66%
O=C(COC(=O)c1ccc(N2CCCC2=O)cc1)c1ccc(OC(F)F)cc1 6.05%
Cc1sc(NC(=O)C2C3CCC(O3)C2C(=O)O)c(C(=O)OC(C)C)c1-c1ccc(Cl)cc1 (configuration not stated) -0.97%
COc1cc(C(=O)NCc2nnc(SCC(=O)Nc3nc4ccc(C)cc4s3)o2)cc(OC)c1OC -2.26%
Cc1ccc(C(=O)Nc2c(-c3ccccc3)[nH][nH]c2=O)cc1 -12.3%
COc1ccc(C(=O)Oc2ccc(-c3nnco3)cc2)cc1S(=O)(=O)N1CCOCC1 15.9%
CC(=O)c1ccc(S(=O)(=O)Nc2ccc(C(=O)NCC(c3ccccc3)N(C)C)cc2)cc1 (configuration not stated) 0.82%
CN(C)C(=O)c1ccc2c(c1)C1C3CCC(C3)C1C(c1ccccc1)N2 (configuration not stated) -2.46%
CN(C)C1CN(Cc2cn(Cc3ccccc3)nn2)S(=O)(=O)C1 (configuration not stated) 0.6%
CSCCC(NC(=O)COc1ccccc1)C(=O)Nc1ccc(C)cc1 (configuration not stated) 0.42%
O=C(NCc1ccccc1)C1CCCN(c2nc3ccsc3c(=O)s2)C1 (configuration not stated) -8.79%
CCOc1ccccc1NC(=S)N1CCN(c2cccc(C)c2C)CC1 -0.84%
N=c1n(Cc2ccc(Cl)cc2)c2ccccc2n1CC(O)c1ccco1 (configuration not stated) 2.61%
CCC(=O)c1ccc(OCC(=O)N(CC)CC2COc3ccccc3O2)cc1 (configuration not stated) -6.74%
CC1(C(=O)Nc2ccccc2Br)CCN1C(=O)CC1CC1 (configuration not stated) 4.22%
CCCOCC(O)CC(CC)C(=O)NNC(=S)Nc1ccccc1 (configuration not stated) -7.7%
Cc1cc(C)c(OCC(=O)N(Cc2cccs2)C2CCS(=O)(=O)C2)c(C)c1 (configuration not stated) 5.07%
CC(C)c1ccc(NC(=O)COC(=O)c2ccc(CN3CCCC3=O)cc2)cc1 11.4%
CCOc1ccc2[nH]c(=O)c(CN(CCCO)S(=O)(=O)c3ccc(F)cc3)cc2c1 11.3%
COc1cc(CNc2ncnc3c2ncn3[C@H]2CN(Cc3cccs3)C[C@@H](CO)O2)cc(OC)c1OC 10.9%
Cc1cccc(-n2c(Cc3cc(=O)[nH]c(=O)[nH]3)nnc2SC(C)C)c1 -3.22%
C=CCC(NC(=O)Cc1ccccc1)C(=O)NCCC (configuration not stated) -3.26%
O=C(COC(=O)c1cc(-c2cccs2)nn1-c1ccccc1)Nc1cc([N+](=O)[O-])ccc1Cl 1.74%
CCOC(=O)c1ccc(N=C2SC(C(=O)NC)CC(=O)N2CCc2ccccc2)cc1 (configuration not stated) 3.02%
CC(C)(C)C(=O)c1c(N)[nH]c(C(=O)c2ccccc2)c1-c1ccc(F)cc1 -1.9%
COC(=O)c1c(-c2cccs2)csc1NC(=O)CSc1ncnc2sc(C)c(C)c12 -0.42%
O=C1NC[C@@H](Cc2ccc(O)cc2)N(CCc2cccc(F)c2)C1=O 10.1%
COc1ccc(C)cc1NC(=O)C(OC(=O)c1cccc(S(=O)(=O)N(C)c2ccccc2)c1)c1ccccc1 (configuration not stated) -1.67%
CC1=C(C(=O)N2CCOCC2)CC(CC(=O)NCc2ccco2)C(=O)N1Cc1ccc(F)cc1 (configuration not stated) -4.73%
COc1ccccc1NS(=O)(=O)c1ccc(C)c(C(=O)NCC(c2ccco2)N(C)C)c1 (configuration not stated) 6.64%
CC(=O)OCC(COC(C)=O)OC(C)=O -2.99%
CCC(C(=O)Nc1ccc(C(C)C)cc1)c1ccccc1 (configuration not stated) 19.2%
COC(C[C@H](O)CC(=O)COCc1ccccc1)OC 2.21%
COc1ccc(Cn2cc(CN3CCS(=O)(=O)N(Cc4ccc(-c5cccc(Cl)c5)cc4)C(C)C3=O)nn2)cc1 (configuration not stated) -2.91%
COc1ccc(C(C(=O)NCC2CCCO2)N(C(=O)Cn2nnc3ccccc32)c2ccc(NC(C)=O)cc2)cc1OC (configuration not stated) -5.21%
COCCn1nnnc1C(c1ccccc1Cl)N1CCN(c2ccccc2OC)CC1 (configuration not stated) -11.5%
O=C(c1ccc2c(c1)C(=O)N(Cc1ccncc1)C2=O)N1CCN(S(=O)(=O)c2ccc(OC(F)(F)F)cc2)CC1 11.6%
COC(=O)[C@@]12C[C@@H](CC(=O)N3CCCCC3)C(=O)N(Cc3ccc4c(c3)OCO4)C1=CCC(C)(C)C2 -4.41%
Cc1c(-c2ccccc2)nc(N)c(C#N)c1-c1cccs1 8.1%
CC(C)CN(C(=O)CSc1ncnc2sccc12)C1CCS(=O)(=O)C1 (configuration not stated) 1.5%
O=C(C1CC1)N1N=C2CCCCC2C1(O)C(F)(F)F (configuration not stated) 13.2%
CC(=O)c1ccc(S(=O)(=O)N(C)CCCC(=O)N(C)Cc2ccccc2F)cc1 -0.62%
COc1ccc(OC)c(C2N(c3ccccn3)C(=O)C3CCCN32)c1 (configuration not stated) 2.53%
Cc1cccc(NS(=O)(=O)c2ccc(C)c(C(=O)NCC(c3ccccc3)N(C)C)c2)c1 (configuration not stated) 5.12%
Cn1c(CCCOc2ccc(Cl)cc2Cl)n[nH]c1=S 6.7%
Cc1ccc(N2C(=O)C3C(c4ccccc4)(C2=O)C3(c2ccccc2)c2ccccc2)cc1 (configuration not stated) 15.6%
CN(C)C(=O)c1ccc(NC(=O)c2ccccc2-c2ccccc2)cc1 12.5%
NC(=O)C1CCN(C(=O)c2ccc(F)c(S(=O)(=O)N3CCOCC3)c2)CC1 13.8%
Cc1ccc(NC2=C(Cl)C(=O)OC2OC(=O)c2ccccc2C)cc1 (configuration not stated) 5.07%
O=C(CSc1nn(-c2ccc(F)cc2)c(=S)s1)NC1CCS(=O)(=O)C1 (configuration not stated) 2.55%
Cc1ccc(S(=O)(=O)N2CCC(C(=O)N3CCCCCCC3)CC2)cc1 1.57%
O=S(=O)(Nc1ccc(OC(F)(F)F)cc1)c1cccc2nonc12 3.29%
COc1ccccc1CNc1nc(Nc2ccccc2Cl)c2sccc2n1 11.1%
COc1cc(C(=O)NCc2ccc(-n3cccc3)cc2)cc(OC)c1OC 21.1%

From PubChem BioAssay AID624040 (The Scripps Research Institute Molecular Screening Center, 2012)
